# Assay results from PubChem BioAssay AID624489 (Broad Institute, 2012).
# Entries with a potency or affinity are not part of this list. A number with no mark means an inactive call.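 Rule for the calls: active = compounds with a falling luminescence curve whose half-maximal concentration is at most twice the top valid dose; inconclusive = flat fit between -70 and -30 percent, or poor fit; inactive = the rest.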
# Assay: A375 melanoma cell cytotoxicity, dose response, counter-screen for MITF inhibitor project, CellTiter-Glo luminescence, dry powder, set 2 (AID 624489)
# Details: A375 melanoma viability, CellTiter-Glo ATP luminescence, 24 h; series mostly up to 35 µM; activity change, negative = cytotoxicity: at the top concentration
row,SMILES,"activity change, negative = cytotoxicity"
1,C=CCNC1=C(NC(=O)c2ccccc2)C(=O)c2ccccc2C1=O,-9.93%
2,C=CCNC1=C(NS(=O)(=O)c2cccs2)C(=O)c2ccccc2C1=O,-7.19%
3,COc1ccc(C2=C(NC(=O)c3ccc(OC)cc3-c3cccc(OC)c3)C(=O)c3ccccc3C2=O)cc1,-0.405%
4,C=CCNC1=C(NCC=C)C(=O)c2ccccc2C1=O,-5.66%
5,O=C1C(NS(=O)(=O)c2ccc(Br)cc2)=C(N2CCN(c3ccccc3)CC2)C(=O)c2ccccc21,-6.92%
